According to PubChem BioAssay AID1159580 (chemical genetic matrix, 2015):
About 2,000 (36%) of roughly 5,500 compounds were called active. Roughly 18% stayed inconclusive and do not appear here. Rule as the data show it: active = normalized growth mostly below about 0.91 (no sharp cut-off); inconclusive = no clear call, values can overlap the other calls; inactive = mostly above about 0.92. This is one part of the list.

Assay: chemical genetic growth profiling, strain panel (AID 1159580);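 also: tested at 20 µM; growth read once vehicle control cultures reached saturation at 30 °C; 1 = growth at the plate median or of vehicle wells; lower values mean less growth of the strain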
Conditions: growth OD
[1] = S. cerevisiae deletion strains, locus YDL101C, strain DUN1, active compounds read low
[2] = S. cerevisiae deletion strains, locus YHR030C, strain SLT2, active compounds read low
[3] = S. cerevisiae deletion strains, locus YAL013W, strain DEP1, active compounds read low
[4] = S. cerevisiae deletion strains, locus YBR229C, strain ROT2, active compounds read low
[5] = S. cerevisiae deletion strains, locus YDR150W, strain NUM1, active compounds read low
[6] = S. cerevisiae deletion strains, locus YEL061C, strain CIN8, active compounds read low
[7] = S. cerevisiae deletion strains, locus YGR078C, strain PAC10, active compounds read low
[8] = S. cerevisiae deletion strains, locus YHR087W, strain rtc3, active compounds read low
[9] = S. cerevisiae deletion strains, locus YJR043C, strain POL32, active compounds read low
[10] = S. cerevisiae deletion strains, locus YJR075W, strain HOC1, active compounds read low
[11] = S. cerevisiae deletion strains, locus YKL190W, strain CNB1, active compounds read low
[12] = S. cerevisiae deletion strains, locus YLR039C, strain RIC1, active compounds read low
[13] = S. cerevisiae deletion strains, locus YLR058C, strain SHM2 (second series), active compounds read low
[14] = S. cerevisiae deletion strains, locus YLR085C, strain ARP6, active compounds read low
[15] = S. cerevisiae deletion strains, locus YLR262C, strain YPT6, active compounds read low
[16] = S. cerevisiae deletion strains, locus YML094W, strain GIM5, active compounds read low
[17] = S. cerevisiae deletion strains, locus YMR219W, strain ESC1, active compounds read low
[18] = S. cerevisiae deletion strains, locus YMR263W, strain SAP30, active compounds read low
[19] = S. cerevisiae deletion strains, locus YMR307W, strain GAS1, active compounds read low
[20] = S. cerevisiae deletion strains, locus YNL153C, strain GIM3, active compounds read low
[21] = S. cerevisiae deletion strains, locus YNL298W, strain CLA4 (second series), active compounds read low
[22] = S. cerevisiae deletion strains, locus YNL322C, strain KRE1, active compounds read low
[23] = S. cerevisiae deletion strains, locus YNR030W, strain Alg12, active compounds read low
[24] = S. cerevisiae deletion strains, locus YPL055C, strain LGE1, active compounds read low
[25] = S. cerevisiae deletion strains, locus YPL241C, strain CIN2, active compounds read low
[26] = S. cerevisiae deletion strains, locus YPR135W, strain CTF4, active compounds read low

Measured: normalized growth

Cc1ccc(OCC2SCCN2C(=O)c2ccc(C(F)(F)F)cc2)c([N+](=O)[O-])c1 (configuration not stated)
inactive: S. cerevisiae deletion strains, locus YAR019C, strain CDC15, active compounds read low 1.01 | S. cerevisiae deletion strains, locus YBL105C, strain PKC1, active compounds read low 1.01 | S. cerevisiae deletion strains, locus YBR135W, strain CKS1, active compounds read low 1.01 | S. cerevisiae deletion strains, locus YBR136W, strain MEC1, active compounds read low 1.02 | S. cerevisiae deletion strains, locus YBR160W, strain CDC28, active compounds read low 1.01 | S. cerevisiae deletion strains, locus YDL017W, strain CDC7, active compounds read low 1.03 | S. cerevisiae deletion strains, locus YDL028C, strain MPS1, active compounds read low 1.02 | [1] 1 | S. cerevisiae deletion strains, locus YDL108W, strain KIN28, active compounds read low 1.02 | S. cerevisiae deletion strains, locus YDL132W, strain cdc53, active compounds read low 1 | S. cerevisiae deletion strains, locus YDL214C, strain PRR2, active compounds read low 0.998 | S. cerevisiae deletion strains, locus YDR052C, strain DBF4, active compounds read low 1.02 | S. cerevisiae deletion strains, locus YDR054C, strain cdc34, active compounds read low 0.986 | S. cerevisiae deletion strains, locus YDR226W, strain ADK1, active compounds read low 1.01 | S. cerevisiae deletion strains, locus YDR477W, strain SNF1, active compounds read low 0.981 | S. cerevisiae deletion strains, locus YER123W, strain YCK3, active compounds read low 0.955 | S. cerevisiae deletion strains, locus YER133W, strain GLC7, active compounds read low 0.985 | S. cerevisiae deletion strains, locus YFL009W, strain cdc4, active compounds read low 1.02 | S. cerevisiae deletion strains, locus YFL029C, strain CAK1, active compounds read low 1.01 | S. cerevisiae deletion strains, locus YFR003C, strain YPI1, active compounds read low 1.01 | S. cerevisiae deletion strains, locus YFR019W, strain FAB1, active compounds read low 0.97 | S. cerevisiae deletion strains, locus YFR028C, strain CDC14, active compounds read low 1.01 | S. cerevisiae deletion strains, locus YGR040W, strain KSS1, active compounds read low 1 | S. cerevisiae deletion strains, locus YGR052W, strain FMP48, active compounds read low 1.12 | S. cerevisiae deletion strains, locus YGR092W, strain DBF2, active compounds read low 1.02 | [2] 0.984 | S. cerevisiae deletion strains, locus YHR079C, strain IRE1, active compounds read low 1.01 | S. cerevisiae deletion strains, locus YHR082C, strain KSP1, active compounds read low 1.09 | S. cerevisiae deletion strains, locus YHR205W, strain SCH9, active compounds read low 0.998 | S. cerevisiae deletion strains, locus YIL147C, strain SLN1, active compounds read low 1.02 | S. cerevisiae deletion strains, locus YJL095W, strain BCK1, active compounds read low 1.01 | S. cerevisiae deletion strains, locus YJL128C, strain PBS2, active compounds read low 0.979 | S. cerevisiae deletion strains, locus YJL157C, strain FAR1, active compounds read low 0.994 | S. cerevisiae deletion strains, locus YJR016C, strain ILV3, active compounds read low 1.01 | S. cerevisiae deletion strains, locus YJR066W, strain TOR1 (second series), active compounds read low 0.927 | S. cerevisiae deletion strains, locus YJR066W, strain TOR1, active compounds read low 1.06 | S. cerevisiae deletion strains, locus YKL048C, strain ELM1, active compounds read low 1 | S. cerevisiae deletion strains, locus YKL067W, strain YNK1, active compounds read low 1 | S. cerevisiae deletion strains, locus YKL101W, strain HSL1, active compounds read low 0.996 | S. cerevisiae deletion strains, locus YKL193C, strain SDS22, active compounds read low 1.02 | S. cerevisiae deletion strains, locus YKL203C, strain TOR2, active compounds read low 1.04 | S. cerevisiae deletion strains, locus YLR113W, strain HOG1, active compounds read low 0.97 | S. cerevisiae deletion strains, locus YLR133W, strain CKI1, active compounds read low 1 | S. cerevisiae deletion strains, locus YLR403W, strain SFP1, active compounds read low 0.997 | S. cerevisiae deletion strains, locus YML070W, strain DAK1, active compounds read low 0.982 | S. cerevisiae deletion strains, locus YMR001C, strain CDC5, active compounds read low 1.01 | S. cerevisiae deletion strains, locus YMR205C, strain PFK2 (second series), active compounds read low 1 | S. cerevisiae deletion strains, locus YMR277W, strain FCP1, active compounds read low 1.02 | S. cerevisiae deletion strains, locus YNL006W, strain LST8, active compounds read low 1.02 | S. cerevisiae deletion strains, locus YNL020C, strain ARK1, active compounds read low 1 | S. cerevisiae deletion strains, locus YNL161W, strain CBK1, active compounds read low 1.01 | S. cerevisiae deletion strains, locus YNL183C, strain NPR1, active compounds read low 1.06 | S. cerevisiae deletion strains, locus YNL207W, strain RIO2, active compounds read low 1.02 | S. cerevisiae deletion strains, locus YNL222W, strain SSU72, active compounds read low 1.01 | S. cerevisiae deletion strains, locus YNL307C, strain MCK1 (second series), active compounds read low 0.993 | S. cerevisiae deletion strains, locus YOL078W, strain AVO1, active compounds read low 1.01 | S. cerevisiae deletion strains, locus YOL136C, strain PFK27, active compounds read low 0.965 | S. cerevisiae deletion strains, locus YOR061W, strain CKA2, active compounds read low 0.978 | S. cerevisiae deletion strains, locus YOR119C, strain RIO1, active compounds read low 1.05 | S. cerevisiae deletion strains, locus YOR231W, strain MKK1, active compounds read low 0.955 | S. cerevisiae deletion strains, locus YOR329C, strain SCD5, active compounds read low 1.02 | S. cerevisiae deletion strains, locus YPL031C, strain PHO85, active compounds read low 0.992 | S. cerevisiae deletion strains, locus YPL153C, strain RAD53, active compounds read low 0.987 | S. cerevisiae deletion strains, locus YPL204W, strain HRR25, active compounds read low 0.99 | S. cerevisiae deletion strains, locus YPL209C, strain IPL1, active compounds read low 1.01 | S. cerevisiae deletion strains, locus YPL256C, strain CLN2, active compounds read low 0.962 | S. cerevisiae deletion strains, locus YPR025C, strain CCL1, active compounds read low 1.01 | S. cerevisiae deletion strains, locus YPR106W, strain ISR1, active compounds read low 1.01 | S. cerevisiae deletion strains, locus YPR111W, strain DBF20, active compounds read low 1 | S. cerevisiae deletion strains, strain NNK1, active compounds read low 1.03 | S. cerevisiae deletion strains, strain TSCII, active compounds read low 1

COC(=O)c1sccc1OC(=O)c1c(F)cccc1F
inactive: [3] 0.963 | [4] 0.974 | [1] 0.908 | [5] 0.939 | [6] 1.01 | [7] 0.955 | [2] 0.726 | [8] 1.02 | [9] 0.981 | [10] 0.97 | [11] 0.989 | [12] 0.841 | [13] 0.961 | [14] 0.891 | [15] 0.914 | [16] 0.981 | [17] 0.955 | [18] 0.974 | [19] 0.975 | [20] 0.99 | [21] 0.912 | [22] 0.96 | [23] 0.979 | S. cerevisiae deletion strains, locus YOL006C, strain TOP1, active compounds read low 0.884 | [24] 0.97 | [25] 0.926 | [26] 0.768

O=C(Oc1ccc(C(F)(F)F)cc1[N+](=O)[O-])c1c(F)cccc1F
active: [3] 0.185 | [4] 0.178 | [1] 0.316 | [5] 0.25 | [6] 0.235 | [7] 0.172 | S. cerevisiae deletion strains, locus YGR229C, strain SMI1, active compounds read low 0.927 | [2] 0.16 | [8] 0.133 | S. cerevisiae deletion strains, locus YJL187C, strain SWE1, active compounds read low 0.141 | [9] 0.424 | [10] 0.101 | [11] 0.218 | [12] 0.286 | [13] 0.15 | [14] 0.122 | [15] 0.316 | [16] 0.4 | [17] 0.14 | [18] 0.169 | [19] 0.213 | [20] 0.227 | [21] 0.23 | [22] 0.577 | [23] 0.559 | [24] 0.171 | [25] 0.685 | [26] 0.269 | S. cerevisiae strains, strain wild type, active compounds read low 0.515
